HCMV antiviral: blocks human cytomegalovirus replication. activity change, negative = inhibition, % at 57.5 µM. 410,000 tested, 4.5% active. HFF cells, HCMV-luciferase reporter, 72 h; active compounds read low; in the data active = activity change below about -60%; inconclusive = no clear call, values can overlap the other calls; inactive = above about -39%
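Two-dose cell screen: HFF monolayers treated with compounds and infected with luciferase-expressing HCMV at 1 PFU/cell, 72 h at 37C, then lysed for luciferase measurement.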
VACV Venus inh: vaccinia inhibition (Venus reporter) | Vaccinia virus Venus reporter expression, fluorescence | Potency, µM (series often up to 36.5 µM), for the others: at the top dose activity change, negative = inhibition, actives largely listed as inhibitors | 330,000 tested, 0.46% active | AID 720580; calls by dose curve; tested in A549 cells; note: potency is the fitted concentration of half-maximal effect; nearly all actives have a fitted effect of over 30% in size
LmPK inh: blocks Leishmania mexicana pyruvate kinase activity. Q27686. purified LmPK, Kinase-Glo ATP luminescence, 1 h. Potency, µM (doses to about 57.5 µM), without a hit: top-dose activity change, negative = inhibition, hits mostly inhibitors. 290,000 tested, 0.37% active; note: potency is the fitted concentration of half-maximal effect
Target sequence (Q27686 whole entry, looked up): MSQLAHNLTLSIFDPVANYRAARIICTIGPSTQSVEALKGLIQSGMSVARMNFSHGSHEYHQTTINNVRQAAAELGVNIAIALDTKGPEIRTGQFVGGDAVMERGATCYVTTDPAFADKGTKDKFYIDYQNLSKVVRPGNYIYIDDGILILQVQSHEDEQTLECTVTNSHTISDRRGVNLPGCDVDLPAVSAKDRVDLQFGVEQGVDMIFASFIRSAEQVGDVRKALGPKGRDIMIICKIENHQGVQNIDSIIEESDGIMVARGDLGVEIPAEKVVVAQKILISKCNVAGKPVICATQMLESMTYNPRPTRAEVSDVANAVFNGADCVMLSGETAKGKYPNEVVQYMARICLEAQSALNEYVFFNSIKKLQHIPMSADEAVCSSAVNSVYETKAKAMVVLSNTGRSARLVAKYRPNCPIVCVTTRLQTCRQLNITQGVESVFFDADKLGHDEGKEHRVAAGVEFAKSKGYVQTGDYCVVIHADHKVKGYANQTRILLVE
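Kinase-Glo luminescence read after 1 h RT reaction of 0.1 nM LmPK with 0.5 mM PEP and 0.1 mM ADP. Activity scaled between uninhibited and enzyme-free controls.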
Tb PYK inh: inhibitors of Trypanosoma brucei pyruvate kinase. Q57TT1. TbPYK enzyme, Kinase-Glo Plus ATP luminescence, 45 min. Potency, µM (highest dose often 76.8 µM), without a hit: at the highest dose activity, negative = inhibition, hits mostly inhibitors. 410,000 tested, 0.12% active. AID 624173; note: potency is the fitted concentration of half-maximal effect; nearly all actives have a fitted effect of over 50% in size
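In this concentration-response screen, enzyme-free wells defined baseline while DMSO plates tracked drift. Each reaction combined TbPYK, substrate, compound and 130 uM ADP for 45 min at room temperature. Kinase-Glo Plus luminescence gave the signal.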
VACV mCherry inh: vaccinia inhibition (mCherry reporter). 310,000 tested, 0.63% active. Vaccinia virus mCherry reporter infection, fluorescence. Potency, µM (highest dose often 36.5 µM), for inactives: at the highest dose activity change, negative = inhibition, actives largely listed as inhibitors; calls by dose curve; tested in A549 cells; note: potency is the fitted concentration of half-maximal effect; nearly all actives have a fitted effect of over 35% in size
The depositor's hits bear a star; i = inactive; ? = inconclusive; · = not tested or not shown; [ ] = remark or other dose. Most compounds without a hit are left out; they make up all but 5% or so of the library. Unless noted, calls come from the whole dose curve; as a rule, active = well fitted curve in the direction sought with a large enough effect; inconclusive = small, poorly fitted or top-dose-only effect, or another doubt; inactive = no such curve, though single readings can be large; an effect the other way counts as inactive or inconclusive. % is set by controls: 0 for no effect and ±100 for the full control effect.

SMILES	HCMV antiviral	VACV Venus inh	LmPK inh	Tb PYK inh	VACV mCherry inh
O=C(NCc1ccccc1)C1=C[C@@H](c2csc3ccccc23)C[C@@H](OCc2ccc(CO)cc2)O1	-98*	?	9%	4%	?
CCCC1(c2ccccc2)NC(=O)N(CC(=O)N(C)Cc2c(F)cccc2Cl)C1=O (stereo not given)	-24	-9%	-3%	-2%	-2%
Cc1ccccc1OCCn1c(=S)[nH]c2c(N)ncnc21	-80*	·	-28%	-14%	·
CCC(=O)Oc1c(Sc2ccc(Cl)cc2)c(C)nn1-c1ccccc1	-94*	6%[7.34 µM]	·	-20%	6%[7.34 µM]
COc1cc(C2CC(c3cccs3)=NN2C(=O)CCl)ccc1OC(F)F (stereo not given)	-97*	-6%	-3%	-6%	0%
O=C(Nc1ncc(Cc2ccccc2Cl)s1)c1ccc(-c2cccc([N+](=O)[O-])c2)o1	-63*	·	0%	-5%	·
N/C(=N\OC(=O)/C=C/c1ccccc1)c1ccc(Cl)cc1	44	4%	-3%	-4%	i
O=C(NCc1ccco1)NC(=O)c1csc([N+](=O)[O-])c1	-30	-13%	1%	-5%	-11%
Cc1ccc(-c2n[nH]c3c2C(c2ccccc2Cl)N(c2ccc(C(=O)O)cc2)C3=O)cc1 (stereo not given)	-24	-1%	·	-1%	-9%
COc1ccc(NS(=O)(=O)c2cc(NC(=O)c3ccc(Cl)cc3)ccc2N2CCOCC2)cc1	?	0%	·	2%	?
COc1ccc(CNC[C@@H](CCCCN(C)Cc2ccc(OC)cc2)N2C[C@H](c3ccccc3)N(CCc3ccc(Cl)c(Cl)c3)C(=O)C2=O)cc1	·	22µM*	4%	4%	?
COc1ccc(C=C(c2nc3ccccc3s2)c2nc3ccccc3s2)cc1O	-83*	-21%	3%	-6%	i
C/C(=N/Nc1ccc([N+](=O)[O-])cc1)c1ccc(C)cc1C	-63*	-23%	1%	5%	?
COc1ccc(-n2ncc3c(N4CCCCC4)ncnc32)cc1	·	-23%	16µM*	-11%	-19%
CCc1nc2nc(C)cc(Nc3ccc(OC)cc3)n2n1	-5	-16%	·	-2%	-16%
CCOc1ccccc1CNC(=O)c1cc2oc3ccccc3c2n1CC	-70*	11%	2%	-2%	-19%
CCOC(=O)[C@@H]1[C@H]2COc3ccc(Br)cc3[C@@H]2N2C(=O)N(c3ccccc3)C(=O)[C@@]12C	-4	-9%	-9%	2%	-27%
COc1ccc(S(=O)(=O)N2c3cc(Cl)ccc3Oc3nc4ccccc4nc32)cc1	-89*	?	1%	-10%	·
O=C(Nc1ccc(Cl)cn1)c1ccccc1F	111	·	22µM*	-7%	·
O=C(CSc1nc2ccc(Nc3nc(N4CCOCC4)nc(N4CCOCC4)n3)cc2s1)Nc1ccccc1F	-97*	·	-7%	1%	·
COc1ccc(C(=O)Nc2cccc(C)c2)cc1	59	·	14µM*	·	·
CC1CCc2c(sc3ncnc(SCC(=O)N4CCN(C(=O)c5ccco5)CC4)c23)C1 (stereo not given)	·	·	-1%	·	·
Oc1cc2c(cc1O)[C@H]1c3ccccc3CN[C@@H]1CC2	·	-7%	4.5µM*	·	i
Cc1cc(C)nc(SCc2ccc(C(=O)N/N=C/c3ccncc3)cc2)n1	19	-18%	9%[11.5 µM]	-4%	i
O=C(NCc1ccccc1)C1=C[C@@H](C2CC2)C[C@@H](OCc2ccc(CO)cc2)O1	-6	-14%	8%	-7%	?
SMILES	HCMV antiviral	VACV Venus inh	LmPK inh	Tb PYK inh	VACV mCherry inh
Cc1oc2ccccc2c1CC(=O)NCCCN(C)C	-64*	·	1%	-1%	·
OCCCc1nc2ccccc2n1CCc1ccccc1	-20	·	3%	-2%	·
Cc1cc[n+](CC(=O)c2ccc(NC(=O)c3ccccc3)cc2)cc1	-37	·	0%	1%	·
CC1=Nc2cc(C(=O)NCCc3ccc(Cl)cc3)ccc2Sc2c(C)ccc(C)c21	-88*	-24%	·	-1%	?
Cc1ccc(C(=O)CSc2ncnc3sc4c(c23)CCC(C)C4)cc1 (stereo not given)	-99*	-9%	1%	-4%	-9%
COc1cccc(C(=O)Nc2cc3c(cc2Cl)OCCCO3)c1	48	-3%	-10%	8%	i
CN(C)c1ccc(C=Nc2ccc(N(C)C)cc2)cc1	-72*	20%	-18%	-22%	·
CCCn1c(Cc2ccccc2)n[nH]c1=S	47	-3%	-28%	?	·
COc1cccc(NC(=O)c2ccc(N3C(=O)C4CC=C(C)CC4C3=O)cc2)c1 (stereo not given)	-64*	·	10%	1%	·
CNc1cc(-n2nc(C)cc2-c2ccccc2)ncn1	25	-8%	6%	-4%	-6%
CSc1ccccc1NC(=O)c1ccc(N2CC3CC(C2)c2cccc(=O)n2C3)c(NC(=O)c2ccncc2)c1 (stereo not given)	-33	·	0%	-8%	·
COc1cc(-c2ccc3c(=O)c4ccccc4n(C)c3c2)cc(OC)c1OC	114	?	0%	0%	-19%
COc1ccccc1N1CCN(/N=C/c2ccccc2C(=O)O)CC1	79	·	-3%	-2%	·
O=C(O)c1ccccc1	18	1%	·	-2%	7%
Cc1ccccc1CN(C)C[C@@H]1OCc2cnnn2CCCC(=O)N([C@@H](C)CO)C[C@H]1C	-12	-9%	·	0%	i
O=S1(=O)C=C(SCc2ccccc2)Nc2ccccc21	-19	?	-3%	-1%	·
Fc1c(F)c(F)c(/C=N/NC(=S)Nc2cccnc2)c(F)c1F	-81*	-24%	0%	-25%	-2%
CN(C)c1ccc(C=Nc2ccccc2)cc1	4	-5%	-4%	4%	?
CCOC(=O)c1cnc(-c2ccccc2)nc1-c1ccccc1	-102*	-16%	2%	1%	-4%
CCn1c(C(=O)N2CCc3ccccc3C2)cc2oc3ccccc3c21	-17	·	7%	3%	·

High-throughput results from PubChem BioAssay.
